# Screening data (PubChem BioAssay)
# Most compounds without a hit are left out; they make up all but 9.4% or so of the library.
# Rab9 prom act – qHTS Assay for Rab9 Promoter Activators. Huh7 Rab9 promoter-luciferase reporter, luminescence, 24 h. Potency, µM (series often up to 9.22 µM), for the others: top-dose activation, negative = inhibition, actives largely listed as activators. AID 485297, 2010. 2.8% of 320,000 active; note: % of control where 0% means no effect; nearly all actives have a fitted effect of over 60% in size
#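 Stable Rab9-luc Huh7, 1500 cells/well, 2 h settle; cmpd in DMSO, 24 h, 37 °C/5% CO2; luciferase reagent 10 min RT; luminescence.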
# SMN2 splice enh – qHTS Assay for Enhancers of SMN2 Splice Variant Expression | 2.8% of 210,000 active | HEK293 SMN2-luciferase splicing reporter, luminescence, 30-36 h | AID 1458, 2008 | Potency, µM (titrated, usually from 46.1 µM), for the others: top-dose activity change, positive = activation, hits mostly activators; note: % of control where 0% means no effect; nearly all actives have a fitted effect of over 55% in size
#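 HEK293 cells carry an SMN2 […]–luciferase reporter in which exon 7 inclusion puts luciferase in frame. Cells were plated 10-12 h before compound addition, then incubated 30-36 h at 37C. ONE-Glo luminescence was read; sodium butyrate at 4.5 mM final served as control.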
# ELG1 DNA repair – qHTS screen for small molecules that inhibit ELG1-dependent DNA repair in human embryonic kidney (HEK293T) cells expressing luciferase-tagged ELG1. 2.3% of 330,000 active. HEK293T ELG1-luciferase reporter, luminescence, 16 h; DNA damage induced by 5-fluorouridine. AID 504467, 2011. Potency, µM (doses to about 46.1 µM), for inactives: top-dose activity change, negative = inhibition, hits mostly inhibitors; note: % is set by controls: 0 for no effect and ±100 for the full control effect; nearly all actives have a fitted effect of over 55% in size
#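 DMSO vehicle served as the neutral condition. Each well held 2,000 cells given 5-fluorouridine plus compound; after 16 hr at 37 °C/5% CO2, ONE-Glo was added and luciferase measured 30 min later.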
# FLuc counter – qHTS profiling assay for firefly luciferase inhibitor/activator using purifed enzyme and Km concentrations of substrates (counterscreen for miR-21 project). 6.9% of 360,000 active. Potency, µM (series often up to 57.5 µM), for inactives: at the top dose activity change, negative = inhibition, actives largely listed as inhibitors. Luciferin 4-monooxygenase (Photinus pyralis), P08659. purified FLuc, Km substrates, luminescence inhibition. AID 588342, 2011;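 note: plate controls were vehicle for no effect and reference inhibitor for full effect; nearly all actives have a fitted effect of over 55% in size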
# Target sequence (P08659 whole entry, looked up): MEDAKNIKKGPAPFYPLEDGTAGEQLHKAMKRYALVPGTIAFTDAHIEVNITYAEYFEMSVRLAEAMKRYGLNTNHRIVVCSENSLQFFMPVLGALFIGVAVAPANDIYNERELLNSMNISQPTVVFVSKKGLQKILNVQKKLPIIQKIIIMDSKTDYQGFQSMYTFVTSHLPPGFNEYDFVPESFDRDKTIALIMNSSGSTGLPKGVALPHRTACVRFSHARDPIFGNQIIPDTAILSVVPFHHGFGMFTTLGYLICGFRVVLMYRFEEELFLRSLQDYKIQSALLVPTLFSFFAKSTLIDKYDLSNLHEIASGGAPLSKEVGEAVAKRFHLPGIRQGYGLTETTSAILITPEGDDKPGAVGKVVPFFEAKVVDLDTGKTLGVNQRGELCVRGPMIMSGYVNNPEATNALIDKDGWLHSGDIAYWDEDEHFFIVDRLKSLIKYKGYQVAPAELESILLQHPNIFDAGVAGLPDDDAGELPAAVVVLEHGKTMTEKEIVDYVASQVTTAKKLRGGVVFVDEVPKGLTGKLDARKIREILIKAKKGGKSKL
#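 Biochemical qHTS of compounds, final roughly 60 µM downward over six points, against 10 nM purified firefly luciferase using Km concentrations of substrates (10 uM D-luciferin, 10 uM ATP) in Tris acetate pH 7.5 buffer; luminescence output.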
# NPC1 promoter act – qHTS Assay for NPC1 Promoter Activators | Huh7 NPC1 promoter luciferase reporter, 24 h | Potency, µM (doses to about 9.22 µM), for inactives: top-dose activation, hits mostly activators | AID 485313, 2010 | 2.4% of 320,000 active; note: % of control where 0% means no effect; nearly all actives have a fitted effect of over 60% in size
#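 Luminescence read-out of NPC1 promoter-driven luciferase in stably transfected Huh7 cells; compounds delivered in DMSO and left 24 h at 37C, 5% CO2, qHTS titration format.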
# ELG1 genotox – qHTS screen for small molecules that induce genotoxicity in human embryonic kidney (HEK293T) cells expressing luciferase-tagged ELG1 | 1.3% of 330,000 active | Potency, µM (highest dose often 46 µM), inactives show top-dose activity change, positive = activation, usual class: activators | HEK293T ELG1-luciferase reporter, luminescence, 16 h | AID 504466, 2011; note: % of control where 0% means no effect; nearly all actives have a fitted effect of over 60% in size
#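 After overnight (16 hr) compound treatment at 37 °C, ELG1-luciferase HEK293T cells were lysed with ONE-Glo; luminescence quantified 30 min later at room temperature.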
# * = called active by the depositor; ? = inconclusive; nt = no result shown; [ ] = dose if it differs, or a comment. Calls come from the whole dose curve; as a rule, active = well fitted curve in the direction sought with a large enough effect; inconclusive = small, poorly fitted or top-dose-only effect, or another doubt; inactive = no such curve, though single readings can be large; an effect the other way counts as inactive or inconclusive. Potency is the fitted concentration of half-maximal effect.
SMILES,Rab9 prom act,SMN2 splice enh,ELG1 DNA repair,FLuc counter,NPC1 promoter act,ELG1 genotox
Cc1ccccc1OCC(=O)Nc1ccncc1,-4.3%,nt,?,?,-5.5%,1.7%
O=c1cc(CSc2ncn[nH]2)[nH]c2c(Cl)cccc12,nt,nt,nt,-12.6%,nt,nt
O=C(Nc1ccc(N2CCN(C(=O)c3ccc(Cl)cc3)CC2)cc1)c1cccs1,-9.2%,nt,2.8%,3.2%,-3.4%,3.0%
CCOc1ccc(-n2nc(CO)c(C(=O)NCc3cccc(OC)c3)n2)cc1,nt,-13.6%,nt,15.1µM*,nt,nt
Cc1c(Cl)cccc1NC(=O)CC(c1ccc(F)cc1)N1Cc2ccccc2C1=O (stereo not drawn),nt,nt,nt,-14.6%,nt,nt
O=C(Nc1nnc(C(F)(F)F)s1)c1ccc(Br)s1,12.2%,?,?,8.49µM*,?,11.4%
Cc1nn(-c2ccc3nnc(C)n3n2)c(C)c1CCC(=O)Nc1ccc(OC(F)(F)F)cc1,nt,nt,nt,-5.2%,nt,nt
CCOC(=O)c1ccc(NC(=O)c2cn(-c3ccccc3)nc2-c2ccc(OC)c(OC)c2)cc1,nt,10.0%,nt,-0.8%,nt,nt
COc1ccccc1C(=O)COC(=O)c1ccccc1O,13.4%,4.7%,?,21.3µM*,-10.5%,16.3%
Cc1ccc2c(C(=O)N3CCN(c4ccccc4)CC3)cc(-c3cccnc3)nc2c1C,-5.6%,9.8%,?,-2.2%,-6.6%,-3.4%
CS(=O)(=O)CCCCN=C=S,nt,-7.3%,nt,nt,nt,nt
CC1CCc2sc(C(=O)OCC(=O)NCc3ccccc3)cc2C1 (stereo not drawn),-0.9%,nt,-2.2%,6.8%,-1.2%,10.1%
CC(Oc1ccc(Cl)cc1Cl)C(=O)Nc1ccncc1 (stereo not drawn),-4.0%,nt,5.8µM*,-2.3%,-1.6%,-12.4%
O=C1c2cccnc2C(=O)N1c1cccc(-c2nc3ccccc3o2)c1,-7.1%,1.5%,?,3.79µM*,0.6%,2.6%
COC(=O)c1cc2c(-c3ccccc3)cc3ccccn3c-2c1C(=O)OC,0.8%,-16.0%,23.1µM*,-9.6%,-2.3%,-9.9%
O=C(c1ccccc1)N1CCN(c2ncnc3c(-c4ccccc4)nsc23)CC1,-5.2%,nt,?,4.0%,-3.5%,-11.0%
O=C(Nc1ccc(Br)cc1)c1cnn2c1NC(=C1CC1)C=C2C(F)F,nt,nt,nt,1.0%,nt,nt
Cc1ccc(S(=O)(=O)c2cn(Cc3ccccc3)c3cc(N4CCCC4)c(F)cc3c2=O)cc1C,nt,nt,nt,-1.3%,nt,nt
COc1cccc(CNC(=O)c2ccc(-n3c(C)cc4c3CCCC4)cc2)c1,nt,nt,nt,-2.9%,nt,nt
Cc1ccc(C)c(-c2ccc(=O)n(C(C)C(=O)Nc3ccccc3C(F)(F)F)n2)c1 (stereo not drawn),nt,-3.9%,nt,-10.5%,nt,nt
CC(=O)Nc1cccc(C(=O)OCC(=O)c2ccccc2Cl)c1,0.794µM*,22.3%,?,?,3.55µM*,?
CC(C)(C)C(=O)Nc1ccc(/C=C/C(=O)c2ccco2)cc1,0.447µM*,nt,?,0.426µM*,0.355µM*,18.3µM*
C[C@H](CO)N1C[C@H](C)[C@@H](CN(C)S(=O)(=O)c2cccs2)Oc2ccc(NC(=O)Nc3ccccc3)cc2C1=O,nt,nt,23.1µM*,nt,nt,-3.5%
COC(=O)c1c(O)c2ccccc2[nH]c1=O,-2.0%,-11.0%,-1.5%,3.5%,-1.0%,0.8%
O=C(OCCOc1ccccc1)c1cccc(S(=O)(=O)N2CCOCC2)c1,4.0%,nt,-13.2%,2.8%,-5.7%,-1.1%
SMILES,Rab9 prom act,SMN2 splice enh,ELG1 DNA repair,FLuc counter,NPC1 promoter act,ELG1 genotox
CC(C)(C)c1ccc(S(=O)(=O)CCc2ccccn2)cc1,?,9.3%,?,16.9µM*,?,20.6µM*
Cc1cc([N+](=O)[O-])ccc1N=Nc1c(N)[nH]n(-c2ccccc2)c1=O,-2.2%,2.2%,4.4%,-6.2%,7.6%,-1.4%
CC(=O)Nc1cccc(Oc2ccc3c(c2)C(=O)N(CCC(=O)O)C3=O)c1,1.3%,5.4%,17.6%,-5.7%[2.3 µM],0.6%,1.1%
COc1cccc(-c2noc(-c3cc(C(C)C)[nH]n3)n2)c1OC,nt,nt,nt,16.9µM*,nt,nt
CC(=O)Nc1ccc(/C=C/c2ccc3c([N+](=O)[O-])cccc3n2)cc1,1.12µM*,?,?,?,?,?
Cc1cc(=O)oc2c(C)c(OC(C)C(=O)NCC3CCC(C(=O)O)CC3)ccc12 (stereo not drawn),-1.3%,nt,13.4%,-0.5%,6.3%,1.1%
COc1cccc(C(=O)N(C)CC(=O)Nc2ccc(F)c(F)c2F)c1,-6.3%,nt,-11.4%,0.8%,-4.4%,-1.9%
COc1ccccc1CNc1nc2c(S(=O)(=O)c3ccccc3)nnn2c2ccc(Cl)cc12,nt,0.1%,nt,-0.5%,nt,nt
O=[N+]([O-])c1ccc(N=Nc2c(O)[nH]c3ccc(F)cc23)cc1,?,nt,?,-22.9%,2.82µM*,?
O=C(Nc1ccccc1N1CCOCC1)c1ccc(Cl)c(S(=O)(=O)NCc2ccco2)c1,-9.0%,-1.8%,16.4µM*,2.3%,-3.7%,-10.7%
CCOC(=O)CSc1nc(N)nc(C)c1Cl,-1.6%,nt,10.3%,23.9µM*,0.8%,-4.4%
Cc1ccnc(NC(=O)c2cccc(NC(=O)c3ccccc3C)c2)c1,1.2%,nt,-4.6%,?,2.6%,1.8%
O=C(N/N=C/c1cccnc1)c1ccccc1OCc1ccc(Cl)cc1,-38.1%,-12.1%,23.1µM*,?,0.2%,-11.4%
CCCCOc1ccc(Cn2c(=O)sc3ccccc32)cc1,nt,-23.5%,nt,-0.6%,nt,nt
CC(=O)Nc1ccc(/C=N/Nc2nc3ccccc3[nH]2)cc1,?,-29.5%,?,12µM*,?,-7.9%
O=[N+]([O-])c1cc(-c2ccc(C(=S)N3CCOCC3)o2)ccc1Cl,7.5%,25.5%,?,15.1µM*,-9.8%,15.5%
CC(=O)c1cccc(OCc2cc(C(=O)N3CC4C[C@@H]5CC3C[C@H](C4)C5)no2)c1,-4.4%,nt,6.3%,?,-3.9%,5.1%
CCCCC(=O)N1CCN(c2nc3ccc(Cl)cc3s2)CC1,29.3%,nt,?,10.7µM*,?,?
COc1ccccc1-n1nc(-c2ccccc2)c2cnc3cc(C(F)(F)F)ccc3c21,nt,-0.2%,nt,-9.2%,nt,nt
COc1cc(C(=O)Oc2ccccc2/C=N/NC(=O)c2ccc(Cl)cc2Cl)cc(OC)c1OC,?,?,?,?,3.55µM*,15.0%
Cc1cc(C)nc(Nc2n[nH]c(C)n2)n1,-2.8%,nt,-0.3%,-2.4%,-4.7%,-1.6%
